High-throughput results as filed in PubChem.
Nrf2 block = blocks Nrf2 signaling; 360,000 tested, 2.1% active; Potency, µM (series often up to 46 µM), most hits filed as inhibitors; AID 504444; A549 ARE-Fluc reporter, luciferase luminescence, 18-24 h; note: nearly all actives have a fitted effect of over 60% in size
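A549 ARE_Fluc cells, 5000/well, 5% FBS OPTI-MEM; compounds in dose-response, 18-24 h at 37 °C/5% CO2; CellTiter-Fluor viability read (Ex 405/Em 525), then BugLite luciferase luminescence = Nrf2 activity.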
ELG1 DNA repair = inhibitors of ELG1-dependent DNA repair in HEK293T cells | HEK293T ELG1-luciferase reporter, luminescence, 16 h; DNA damage induced by 5-fluorouridine | Potency, µM (doses to about 46.1 µM), hits mostly inhibitors | 330,000 tested, 2.3% active | AID 504467; note: nearly all actives have a fitted effect of over 55% in size
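In this reporter screen, reduction of luminescence relative to DMSO vehicle indicated activity. Compounds and 5-fluorouridine were added together to 2,000 cells per well, incubated for 16 hr at 37 °C, then developed with ONE-Glo.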
A549 tox = A549 cytotoxicity, counter-screen for Nrf2 inhibitors | A549 ARE-Fluc cells, CellTiter-Fluor viability, 18-24 h | Potency, µM (highest dose often 46 µM), hits mostly inhibitors | 390,000 tested, 0.16% active | AID 504648
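Cytotoxicity counterscreen: CellTiter-Fluor fluorescence was measured in A549 ARE_Fluc cells after 18-24 h of compound exposure in a concentration series. The subsequent BugLite luminescent read reports ARE-luciferase activity.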
IDH1 R132H inh = inhibitors of human mutant IDH1 R132H | O75874 | IDH1-R132H enzyme, NADPH consumption, diaphorase/resazurin fluorescence | Potency, µM (top dose mostly 76.6 µM), hits mostly inhibitors | 390,000 tested, 0.093% active | AID 602179; note: nearly all actives have a fitted effect of over 65% in size
Target sequence (O75874 whole entry R132H, stated change not applied): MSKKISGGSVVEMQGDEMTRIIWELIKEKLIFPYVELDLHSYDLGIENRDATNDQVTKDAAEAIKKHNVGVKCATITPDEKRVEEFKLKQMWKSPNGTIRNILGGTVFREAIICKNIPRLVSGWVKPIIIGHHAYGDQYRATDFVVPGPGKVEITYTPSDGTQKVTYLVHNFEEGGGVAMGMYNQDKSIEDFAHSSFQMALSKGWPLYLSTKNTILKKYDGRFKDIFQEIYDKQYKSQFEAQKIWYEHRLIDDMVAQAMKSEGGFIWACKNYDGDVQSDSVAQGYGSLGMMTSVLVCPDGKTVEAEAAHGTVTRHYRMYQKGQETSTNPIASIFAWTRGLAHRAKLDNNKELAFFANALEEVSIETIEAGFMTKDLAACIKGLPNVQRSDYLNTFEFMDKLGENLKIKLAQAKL
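IDH1-R132H (0.5 ug/mL dispensed) in pH 7.5 Tris buffer was preincubated 30 min with compound, then given a substrate mix of 0.016 mM NADPH and 2 mM alpha-KG for 80 min at room temperature; remaining NADPH was read by diaphorase/resazurin fluorescence.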
Nrf2 activator = activates Nrf2 signaling. AREc32 ARE-luciferase reporter (MCF7-derived line), luminescence, 24 h. Potency, µM (series often up to 46.1 µM), hits mostly activators. 410,000 tested, 0.31% active. AID 624171; note: nearly all actives have a fitted effect of over 65% in size
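Steps: seed AREc32_Fluc cells (1000/well, 5% FBS OPTI-MEM); incubate overnight at 37 deg C; add 23 nL compound; incubate 24 hr; add Steady-Glo; hold 30 min RT; read luminescence.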
A number is an active result. Only some compounds are listed: those with a hit (about 3.8% of all), similar ones and a draw of the others. Calls come from the whole dose curve; as a rule, active = well fitted curve in the direction sought with a large enough effect; inconclusive = small, poorly fitted or top-dose-only effect, or another doubt; inactive = no such curve, though single readings can be large; an effect the other way counts as inactive or inconclusive.

`CCOC(=O)c1sc2nc(C)nc(NCc3ccccc3)c2c1C` gave Nrf2 block inconclusive, ELG1 DNA repair 23µM, A549 tox inactive, IDH1 R132H inh inactive and Nrf2 activator inactive.
`COc1ccccc1N1CCN(CCCNC(=O)C2CCCN(c3ncnc4c3nc3n4CCCCC3)C2)CC1` (stereo not drawn) gave Nrf2 block inconclusive, ELG1 DNA repair 12µM, A549 tox inactive, IDH1 R132H inh inactive and Nrf2 activator inactive.
For CC(=O)N1c2ccc(S(=O)(=O)N3CCC(C(=O)NCc4ccc(C)cc4)CC3)cc2CC1C (stereo not drawn) the results were Nrf2 block inconclusive, ELG1 DNA repair inconclusive, A549 tox inactive, IDH1 R132H inh inactive and Nrf2 activator inactive.
Screening c1ccc(-c2nnc(N3CCN(c4ccccn4)CC3)c3ccccc23)cc1 returned Nrf2 block 18µM, ELG1 DNA repair 13µM, A549 tox inconclusive, IDH1 R132H inh inactive and Nrf2 activator inactive.
`CCn1nc(C)c2c(-c3ccccc3)cc(=O)n(C(C)C(=O)NCc3ccccc3OC)c21` (stereo not drawn) gave Nrf2 block inconclusive, A549 tox inactive, IDH1 R132H inh inactive and Nrf2 activator inactive.
Screening COc1ccc(-c2nc(-c3cccs3)c(-c3cccs3)[nH]2)cc1OC returned Nrf2 block inactive, ELG1 DNA repair 21µM, A549 tox inactive, IDH1 R132H inh inactive and Nrf2 activator inactive.
Screening O=C1NC(=O)C2(CCc3ccccc32)N1 (stereo not drawn) returned Nrf2 block inactive, ELG1 DNA repair inactive, A549 tox inactive, IDH1 R132H inh inactive and Nrf2 activator inactive.
For CCN1CCN(c2ccc(S(=O)(=O)N3CCOCC3)cc2NC(=O)c2cc(Cl)nc3ccccc23)CC1 the results were Nrf2 block inactive, ELG1 DNA repair inactive, A549 tox inactive, IDH1 R132H inh inactive and Nrf2 activator inactive.
CC1=CC(=O)C(Sc2ccc(C)cc2)=CC1=O was read as IDH1 R132H inh inactive and Nrf2 activator 13µM.
Screening CCn1c(CNC(=O)COc2ccc(C(C)C)cc2)nnc1SCC(=O)Nc1ccccc1F returned Nrf2 block inconclusive, ELG1 DNA repair inconclusive, A549 tox inactive, IDH1 R132H inh inactive and Nrf2 activator inactive.
Screening O=C(CN1CCN(c2cccc(C(F)(F)F)c2)CC1)Nc1ccc2c(c1)OCCCO2 returned IDH1 R132H inh inactive and Nrf2 activator inactive.
`CCOc1ccc(NS(=O)(=O)c2ccc(-c3ccc(=O)[nH]n3)o2)cc1` gave Nrf2 block inconclusive, ELG1 DNA repair inactive, A549 tox inactive, IDH1 R132H inh inactive and Nrf2 activator inactive.
For COc1ccc(NC(=O)c2ccc(-c3csc(C)n3)cc2)cc1 the results were Nrf2 block 21µM, ELG1 DNA repair inconclusive, A549 tox inactive, IDH1 R132H inh inactive and Nrf2 activator inactive.
Screening Cc1ccc(C2=N/C(=C\c3cccs3)C(=O)N2Nc2ccccc2)cc1 returned ELG1 DNA repair 15µM, A549 tox inactive, IDH1 R132H inh inactive and Nrf2 activator inactive.
For Cc1csc(SCC(=O)Nc2ccccc2C)n1 the results were Nrf2 block inactive, ELG1 DNA repair inactive, A549 tox inactive, IDH1 R132H inh inactive and Nrf2 activator inactive.
For CC(=C/c1ccccc1)/C=N/Nc1nc(N2CCCCC2)nc(N2CCCCC2)n1 the results were Nrf2 block inactive, ELG1 DNA repair inactive, A549 tox inactive, IDH1 R132H inh inactive and Nrf2 activator inactive.
O=C(NNC(=S)NC(=O)c1ccco1)c1ccc(NC(=O)c2ccccc2)cc1 was read as Nrf2 block inconclusive, ELG1 DNA repair 15µM, A549 tox inactive, IDH1 R132H inh inactive and Nrf2 activator inactive.
Screening CCCN(CC(=O)Nc1ccccc1C)C(=O)CCl returned Nrf2 block inconclusive, ELG1 DNA repair 7.3µM, A549 tox inconclusive, IDH1 R132H inh inactive and Nrf2 activator inconclusive.
For O=C(NCCN1CCC(n2c(=O)[nH]c3ccccc32)CC1)c1ccc(F)cc1Cl the results were Nrf2 activator inactive.
`Cc1ccc(S(=O)(=O)N2CCOCC2)cc1C(=O)N(Cc1nnc(-c2ccccc2Cl)o1)C1CC1` gave Nrf2 block inconclusive, ELG1 DNA repair 10.3µM, A549 tox inactive, IDH1 R132H inh inactive and Nrf2 activator inactive.
